This is an account of results in PubChem BioAssay.

Broadly, the inhibition is the change of the read-out against control, counted positive when it falls.

Experiment [1] is described as follows: NFkB reporter suppression in cystic fibrosis bronchial cells – cell-based, uHTS hits, panel, cytotoxicity readout, dose response (AID 624344). As to conditions: CF bronchial epithelial cells, PAF-induced NFkB reporter inhibition, with PAF, run 1; at 79 µM (top of the series) unless noted.
Assay in experiment [2]: as above
Conditions: CF bronchial epithelial cells, PAF-induced NFkB reporter inhibition, with PAF, run 2; at 79 µM (top of the series) unless noted.

As for `CCCCN(c1ccccc1)c1ncnc(N)c1[N+](=O)[O-]`, the figures for the inhibition in experiment [1] and in experiment [2] were 97.4% and 101%, respectively.

Regarding `O=C1/C(=C/c2cccnc2)CCc2c1[nH]c1ccccc21`, the inhibition amounted to 103% in experiment [1] and 109% in experiment [2].

As for `CC1Sc2ccc(Cl)cc2-c2nc(N)ncc21` (stereo not given), the figures for the inhibition in experiment [1] and in experiment [2] were 102% and 108%, respectively.

Consider `CCOc1cc2c(cc1O)C(=NOC)CC1C2CCC2(C)C(O)CCC12` (stereo not given), for which the inhibition in experiment [1] was 74%; in experiment [2] it was 94.3%.

Take `Cc1c(Cl)cccc1NC(=O)COC(=O)c1c2c(nc3ccccc13)CCN(Cc1ccccc1)C2`: the values for the inhibition in experiment [1] and in experiment [2] were 72.2% and 97.3%, respectively.

Consider `CC(=O)c1ccc(Nc2ncnc3ccc(Br)cc23)cc1`, for which the inhibition is 91.3% in experiment [1] and 98.4% in experiment [2].

On to `CC(C)(C)OC(=O)NCC(=O)Oc1cc2oc(=O)cc(-c3ccccc3)c2cc1Cl`, for which the inhibition in experiment [1] turned out to be 117%; in experiment [2], 104%.

As for `Cc1ccc(-c2n[nH]c(=S)n2/N=C/c2ccncc2)cc1`, the inhibition in experiment [1] stood at 111%; in experiment [2], 96%.

With `COc1ccc(-c2cc(NC=O)c3ncc(-c4cc(OC)c(OC)c(OC)c4)n3c2)cc1`, the inhibition in experiment [1] was 50.1%; in experiment [2] it was 53.5%.

Regarding `Cc1ccc(S(=O)(=O)/N=C(\CCl)N2CCOCC2)cc1`, the inhibition in experiment [1] is 110%; in experiment [2], 102%.

In the case of `COc1ccc(-c2cc(=O)oc3cc(OC(=O)C4CCCCC4)ccc23)cc1`, the values for the inhibition in experiment [1] and in experiment [2] were 110% and 101%, respectively.

For `CCCc1nnc(NC(=O)c2nc(S(=O)(=O)Cc3ccc(C)cc3)ncc2Cl)s1`, the inhibition is 89% in experiment [1] and 86.5% in experiment [2].

In the case of `Nc1nc(N)nc(-c2cc(O)ccc2O)n1`, the inhibition in experiment [1] was 105%; in experiment [2], 116%.

As to `Nc1cc2c(cc1Br)-c1ccccc1C2=NO`, the values for the inhibition in experiment [1] and in experiment [2] were 93.5% and 106%, respectively.

Take `CCCCCCc1cc2cc(C(=O)Nc3ccccc3OC)c(=O)oc2cc1O`: the inhibition in experiment [1] was found to be 2.45%; in experiment [2] it was 66.2%.

`COc1ccc(-c2cnc3c(NC=O)cc(-c4ccc(C(=O)N5CCOCC5)cc4)cn23)cc1OC`: the inhibition in experiment [1] is 106%; in experiment [2], 99%.

Regarding `COc1ccc2c(=O)cc(-c3ccncc3)oc2c1OC`, the inhibition came to 116% in experiment [1] and 103% in experiment [2].

Take `CC(NC(=O)OCc1ccccc1)C(=O)Oc1cc2oc(=O)cc(-c3ccccc3)c2cc1Cl` (stereo not given): the inhibition in experiment [1] and in experiment [2] was 103% throughout.

Take `CCOc1ccccc1NC(=S)Nc1ccc2cn[nH]c2c1`: the inhibition amounted to 104% in experiment [1] and 114% in experiment [2].

With `S=c1[nH]nc(-c2ccncc2)n1/N=C/C(Cl)=C\c1ccccc1`, the inhibition in experiment [1] is 101%; in experiment [2], 109%.

With `CCC(Oc1ccccc1)C(=O)Nc1ncc([N+](=O)[O-])s1` (stereo not given), the inhibition in experiment [1] was determined as 112%; in experiment [2], 98.9%.

Regarding `O=C(NC1CCCC(C(F)(F)F)C1)c1ccc([N+](=O)[O-])o1` (stereo not given), the figures for the inhibition in experiment [1] and in experiment [2] were 97.5% and 103%, respectively.

For `Cc1nc2sc(C(N)=O)c(N)c2c2c1CCCC2`, the inhibition worked out at 116% in experiment [1] and 104% in experiment [2].

As to `COc1cc(CCc2ccccc2)c(C(=O)O)c(O)c1C/C=C(/C)CCC=C(C)C`, the inhibition in experiment [1] amounted to 104%; in experiment [2] it was 114%.

As for `COc1cc(NC(=O)c2cc3ccccc3cc2OC)ccc1NC(=O)c1cccs1`, the inhibition in experiment [1] was found to be 98.1%; in experiment [2], 107%.

`COCCCN=C1NN=C(c2cc(C)n(Cc3ccccc3Cl)c2C)CS1`: the inhibition in experiment [1] is 88.6%; in experiment [2] it was 106%.

Turning to `Cc1ccc(S(=O)(=O)Nc2ccc3cc([N+](=O)[O-])ccc3c2[N+](=O)[O-])cc1`, the inhibition stood at 109% in experiment [1] and 101% in experiment [2].

As for `O=C1C=C(NC2=CC3OC(c4ccccc4)OCC3OC2=O)CCC1` (stereo not given), the inhibition in experiment [1] turned out to be 103%; in experiment [2] it was 111%.

As to `COc1ccc(-c2nc(NC(=O)c3ccc(OCC(=O)Nc4ccc(F)cc4)c(OC)c3)sc2C)cc1`, the inhibition worked out at 91.7% in experiment [1] and 96.2% in experiment [2].

`Cc1ccc2[nH]cc(C(=O)CCl)c2c1`: the inhibition was determined as 60.6% in experiment [1] and 72% in experiment [2].

With `NC(=O)c1sc2nccc(Nc3ccccc3)c2c1N`, the inhibition in experiment [1] is 117%; in experiment [2], 103%.

`Clc1ccc(-c2csc3ncnc(N4CCc5ccccc5C4)c23)cc1`: the inhibition in experiment [1] came out at 103%; in experiment [2], 112%.

As for `C=C1C(=O)OC2CC1C(O)CC(C)=CCCC(C)=CC(O)CC2C` (stereo not given), the results for the inhibition in experiment [1] and in experiment [2] were 103% and 110%, respectively.

With `Cc1ccc(C)c(S(=O)(=O)N(C(=O)c2ccncc2)c2ccc(OC(=O)c3ccncc3)cc2)c1`, the inhibition in experiment [1] came to 104%; in experiment [2], 118%.

Take `COc1ccc(/C=C/C(=O)c2cc(F)ccc2OC(=O)c2ccccc2C)cc1OC`: the inhibition in experiment [1] was 4.66%; in experiment [2], 90.3%.
